These results are taken from PubChem BioAssay AID1508621 (National Center for Advancing Translational Sciences (NCATS), 2021).

Results filed as inconclusive are left out. Calls of active or inactive are those of the source. The call rests on the fitted dose curve; in most records, active means well fitted inhibition curve with a large enough effect; inconclusive means small, poorly fitted or top-dose-only effect; inactive means no such curve, though single readings can be large or run the other way.
Potency means the concentration at half of the fitted maximal effect.

This assay is described as follows: Confirmatory qHTS for Identification of Small Molecule Inhibitors of Huntingtin Promoter Activity. Further: nearly all actives have a fitted effect of over 65% in size.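 On activity change, negative = inhibition: 0% = vehicle control and -100% = zero luminescence signal.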 The conditions noted are these: HEK293 HTT promoter firefly luciferase reporter, 24 h; series mostly up to 57.5 µM; activity change, negative = inhibition: at the top concentration. An outline of the steps:
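Plated reporter HEK293 cells (24 h) received library compounds at up to 57.5 uM final or 50 uM PTC124, incubated 24 h at 37C; firefly luciferase luminescence was then recorded with Dual-Glo reagent.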
Background: In qHTS, concentration-response curves come from the screen itself.
With `O=C(CCCCCCNC(=O)c1cnc(N(c2ccccc2)c2ccccc2)nc1)NO`, the “activity change, negative = inhibition” value was 440% (inactive).
Consider `CCN(CCCNC(=O)c1cc2cc3ccc(C)cc3nc2s1)c1ccccc1`, for which the “activity change, negative = inhibition” value is -14.1% (inactive).
As to `FC(F)(F)c1cccc(Nc2nc3nonc3nc2Nc2ccc(Cl)cc2)c1`, the Potency is 0.379 µM (active).
Same read-out and setting: with `COc1ccc(N2CCN(C(=O)c3ccc4c(=O)n(CCc5ccc(OC)c(OC)c5)c(=O)[nH]c4c3)CC2)cc1` the figure was 12 µM (active); with `Cc1ccccc1OCc1ccc(-c2nc(C#N)c(NCc3cccnc3)o2)o1`, 19 µM (active).
On to `C#Cc1cccc(Nc2ncnc3cc(OC)c(OCCCCCCC(=O)NO)cc23)c1`, for which the “activity change, negative = inhibition” value is -42.5% [at 115 µM] (inactive).
For `Cc1cccc(NC(=O)c2c(NC(=O)C(F)(F)F)sc3c2CCCCC3)c1`, the Potency is 2.39 µM (active).
Consider `CC=C1NC(=O)[C@H]2CSSCCC=C[C@H](CC(=O)N[C@H](C(C)C)C(=O)N2)OC(=O)[C@H](C(C)C)NC1=O`, for which the “activity change, negative = inhibition” value was 9.87% (inactive).
On the same count and under the same terms, with `CCOc1ccc(C(=O)N(Cc2cc(OC)c(OC)c(OC)c2)c2ccccn2)cc1` the figure was -18.3% (inactive); with `Cc1ccc2nc(-c3ccncc3)c(Nc3ccccc3C)n2c1`, 19.8% (inactive); with `COc1ccc2nc(N3CCN(C(=O)CS(=O)(=O)c4ccc(C)cc4)CC3)sc2c1`, -14.3% (inactive).
As to `COc1ccc([C@@H]2CNC(=O)C2)cc1OC1CCCC1`, the “activity change, negative = inhibition” value is -7.15% (inactive).
The same measure, in the same setting: with `CC(C)[C@H](CO)Nc1nc(Nc2ccc(C(=O)O)c(Cl)c2)c2ncn(C(C)C)c2n1` the figure was -5.69% (inactive); with `Cc1ccc(S(=O)(=O)n2nc(-c3ccccc3)nc2NCc2ccccc2Cl)cc1`, -5.17% (inactive); with `CCOC(=O)C1CCN(C(=O)Cn2c(-c3cccs3)cc3cc(Cl)ccc32)CC1`, -21.2% (inactive).
